The values that follow come from PubChem BioAssay (NCI).

Compounds without any hit were thinned out: in the full panel of roughly 83,000, 20% have a hit.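 Cells were grown in 96-well plates and exposed to the test compound at a single concentration for 48 hours; results are reported as percent growth, with values below 10 considered active.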 A number with no mark means an inactive call. The source made the active and inactive calls.

Some test systems named below: RPMI-8226 leukemia; OVCAR-8 ovarian; OVCAR-5 ovarian; OVCAR-4 ovarian; SK-OV-3 ovarian; IGROV1 ovarian; HS 578T breast; NCI/ADR-RES ovarian; OVCAR-3 ovarian.
Assay in all cases: NCI-60 one-dose screen, 48 h (100 = growth as untreated, 0 = no growth, -100 = all killed)
Common to all, as to settings: 10 µM unless noted

Consider `NC(=S)N/N=C1\CCCC(C(F)(F)F)C1` (centres undefined), for which the growth is 71.1% in the assay with RPMI-8226 leukemia; 84.5% in the assay with OVCAR-8 ovarian; 103% in the assay with OVCAR-5 ovarian; 97.7% in the assay with OVCAR-4 ovarian; 108% with SK-OV-3 ovarian; 13.7% in the assay on IGROV1 ovarian. Also, the growth in the assay on HS 578T breast is 111%; with NCI/ADR-RES ovarian, 87.7%.
As for `COc1ccc(OC)c(C2OC(c3ccc4ccccc4c3O)=NN2C(C)=O)c1` (centres undefined), the growth in the assay on RPMI-8226 leukemia is 66.6%; in the assay with OVCAR-8 ovarian it was 81%; with OVCAR-5 ovarian, 102%; in the assay with OVCAR-4 ovarian, 75.5%; in the assay with SK-OV-3 ovarian it was 58%; in the assay with IGROV1 ovarian it was 75.8%. Also, the growth in the assay with OVCAR-3 ovarian is 52.4%; in the assay on HS 578T breast, 71.7%; with NCI/ADR-RES ovarian, 59.2%.
Regarding `NC(=O)CCCN1C/C(=C\c2ccccc2)C(=O)c2ccccc21`, the growth in the assay with RPMI-8226 leukemia was 101%; in the assay with OVCAR-8 ovarian, 98.4%; with OVCAR-5 ovarian it was 101%; in the assay with OVCAR-4 ovarian, 98.9%; with SK-OV-3 ovarian, 89.5%; with IGROV1 ovarian, 102%. The growth in the assay with OVCAR-3 ovarian was 109%; with HS 578T breast, 99.6%; with NCI/ADR-RES ovarian it was 109%.
In the case of `COc1ccncc1S(=O)(=O)NC(=O)Nc1ccc(Cl)c(Cl)c1`, the growth is 46.2% in the assay with RPMI-8226 leukemia; 97.8% with OVCAR-8 ovarian; 89.6% with OVCAR-5 ovarian; 95.7% in the assay on OVCAR-4 ovarian; 114% in the assay on SK-OV-3 ovarian; 82.7% in the assay with IGROV1 ovarian. In addition, the growth in the assay with OVCAR-3 ovarian is 90%; with HS 578T breast, 93.9%; in the assay on NCI/ADR-RES ovarian it was 89.8%.
Take `COc1ccc(-n2c(=S)sc3c(Cl)nc(C)nc32)c(OC)c1`: the growth was 22.6% in the assay with RPMI-8226 leukemia; 0.172% (active) with OVCAR-8 ovarian; 87% in the assay with OVCAR-5 ovarian; 95.6% in the assay on OVCAR-4 ovarian; 80.1% in the assay on SK-OV-3 ovarian; -17.3% (active) with IGROV1 ovarian. The growth in the assay with OVCAR-3 ovarian is -20.7% (active); in the assay with HS 578T breast, 72.6%; in the assay on NCI/ADR-RES ovarian, 78.5%.
As to `Nc1nnc(-c2ccc3ccccc3c2O)o1`, the growth with RPMI-8226 leukemia was 90.8%; with OVCAR-8 ovarian, 97.6%; in the assay on OVCAR-5 ovarian, 102%; with OVCAR-4 ovarian, 81.2%; in the assay with SK-OV-3 ovarian it was 105%; in the assay on IGROV1 ovarian it was 86%. Moreover, the growth in the assay with OVCAR-3 ovarian is 99.2%; with HS 578T breast, 97.9%; in the assay on NCI/ADR-RES ovarian it was 84.5%.
As to `CC(C)C1=CC2=C(C=O)C[C@@H]3[C@](C)(CCC[C@@]3(C)C(=O)OCC#CCN3CCCC3)[C@H]2CC1`, the growth with RPMI-8226 leukemia was 33.8%; with OVCAR-8 ovarian, 77.9%; with OVCAR-5 ovarian, 88.1%; with OVCAR-4 ovarian, 78.1%; in the assay with SK-OV-3 ovarian, 81.8%; with IGROV1 ovarian, 75.4%. Moreover, the growth with OVCAR-3 ovarian was 88.7%; with HS 578T breast, 67.9%; with NCI/ADR-RES ovarian it was 82.2%.
For the compound `Cc1ccc(-c2nc(C#N)c(S(=O)(=O)n3nc(-c4ccccc4)cc3N)o2)cc1`, the growth is 83.4% with RPMI-8226 leukemia; 90.4% with OVCAR-8 ovarian; 106% in the assay with OVCAR-5 ovarian; 114% with OVCAR-4 ovarian; 94.8% in the assay with SK-OV-3 ovarian; 101% in the assay with IGROV1 ovarian. Also, the growth with OVCAR-3 ovarian is 17.7%; in the assay on HS 578T breast, 95.6%; in the assay with NCI/ADR-RES ovarian it was 94.9%.
In the case of `Cc1ccc(NS(=O)(=O)c2cc(C)ccc2C)cc1`, the growth in the assay on RPMI-8226 leukemia was 13.6%; with OVCAR-8 ovarian, 54.8%; with OVCAR-5 ovarian it was 82.8%; in the assay on OVCAR-4 ovarian, 92.6%; with SK-OV-3 ovarian it was 56.3%; in the assay on IGROV1 ovarian, 53.8%. Also, the growth with OVCAR-3 ovarian was 3.62% (active); in the assay on NCI/ADR-RES ovarian, 2.96% (active).
Consider `CCCCCCCCN(CCCCCCCC)CCCCCCNc1cc(OC)cc2cccnc12`, for which the growth in the assay on RPMI-8226 leukemia was 52.3%; with OVCAR-8 ovarian, 73.3%; with OVCAR-5 ovarian, 92.4%; with OVCAR-4 ovarian, 82.7%; with SK-OV-3 ovarian, 102%; in the assay on IGROV1 ovarian, 78.7%. Moreover, the growth in the assay with HS 578T breast was 111%; in the assay on NCI/ADR-RES ovarian, 80.2%.
As for `COc1ccc(Nc2nn3c(-c4ccccc4)cc(-c4ccccc4)nc3c2C(N)=O)c(OC)c1`, the growth was 71.8% with RPMI-8226 leukemia; 27.8% in the assay on OVCAR-8 ovarian; 63.6% with OVCAR-5 ovarian; -8.96% (active) in the assay with OVCAR-4 ovarian; 63.7% in the assay on SK-OV-3 ovarian; 91.6% in the assay with IGROV1 ovarian. Further, the results for the growth in the assay on OVCAR-3 ovarian, with HS 578T breast and with NCI/ADR-RES ovarian were 46.2%, 56.8% and 30.4%, respectively.
Take `COc1cc(-c2nn(-c3cccc(NC(=O)Nc4cccc(C(F)(F)F)c4)c3)cc2-c2ccncc2)ccc1Cl`: the growth was -14.8% (active) in the assay with RPMI-8226 leukemia; -36.2% (active) with OVCAR-8 ovarian; 28.2% with OVCAR-5 ovarian; 11.1% with OVCAR-4 ovarian; 4.13% (active) with SK-OV-3 ovarian; 14% in the assay on IGROV1 ovarian. The growth in the assay on OVCAR-3 ovarian was -42% (active); in the assay on HS 578T breast, -13.7% (active); with NCI/ADR-RES ovarian it was -11.9% (active).
For `COc1cc(/C(C#N)=C/c2ccc3c(c2OC)OCO3)cc2c1OCO2`, the growth in the assay on RPMI-8226 leukemia was 32.3%; in the assay on OVCAR-8 ovarian, 28.8%; with OVCAR-5 ovarian, 42.7%; in the assay on OVCAR-4 ovarian, 56.3%; in the assay on SK-OV-3 ovarian it was 16.2%; with IGROV1 ovarian it was 37.7%. Further, the growth is -36% (active) in the assay with OVCAR-3 ovarian, 0.131% (active) with HS 578T breast and -7.38% (active) with NCI/ADR-RES ovarian.
In the case of `COc1ccc(-c2nc3sccn3c2/C=C/C(=O)c2cc(F)cc(F)c2)cc1`, the growth was 6.15% (active) in the assay with RPMI-8226 leukemia; 80.7% in the assay on OVCAR-8 ovarian; 102% with OVCAR-5 ovarian; 66.2% with OVCAR-4 ovarian; 75.3% with SK-OV-3 ovarian; 54.7% in the assay with OVCAR-3 ovarian. The growth with HS 578T breast was 75.1%; with NCI/ADR-RES ovarian it was 78%.
In the case of `COc1ccc2c(c1)[nH]c(=O)c1c3cc(OC)ccc3cn21`, the growth in the assay with RPMI-8226 leukemia is -63.2% (active); in the assay on OVCAR-8 ovarian it was 4.9% (active); with OVCAR-5 ovarian, 25.9%; in the assay on OVCAR-4 ovarian it was 46.1%; in the assay on SK-OV-3 ovarian, 42.4%; in the assay with IGROV1 ovarian it was 16.8%. The growth in the assay with NCI/ADR-RES ovarian was 21.5%.
